Test results: PubChem BioAssay (NCI)
Compounds without any hit were thinned out: in the full panel of roughly 83,000, 20% have a hit.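 Cell lines were cultured in 96-well plates, exposed to a single compound concentration, and assessed for percent growth 48 hours later.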 A number with no mark means an inactive call. Calls of active or inactive are those of the source. Rule for the calls: active = growth percent below 10; inactive = the rest.

Tests used:
Test in all cases: NCI-60 one-dose screen, 48 h (100 = growth as untreated, 0 = no growth, -100 = all killed)
Settings in all cases: 10 µM unless noted
NCI-H23 lung = tested on: NCI-H23 lung
NCI-H226 lung = tested on: NCI-H226 lung
NCI-H322M lung = tested on: NCI-H322M lung
HOP-62 NSCLC = tested on: HOP-62 NSCLC
NCI-H460 lung = tested on: NCI-H460 lung
HOP-92 NSCLC = tested on: HOP-92 NSCLC
NCI-H522 lung = tested on: NCI-H522 lung
A549/ATCC NSCLC = tested on: A549/ATCC NSCLC
786-0 renal = tested on: 786-0 renal
COLO 205 colon = tested on: COLO 205 colon
DU-145 prostate = tested on: DU-145 prostate
K-562 leukemia = tested on: K-562 leukemia
MALME-3M melanoma = tested on: MALME-3M melanoma
MDA-MB-231 breast = tested on: MDA-MB-231 breast
RXF 393 renal = tested on: RXF 393 renal
SF-268 CNS = tested on: SF-268 CNS
SF-295 CNS = tested on: SF-295 CNS
SF-539 CNS = tested on: SF-539 CNS
UACC-257 melanoma = tested on: UACC-257 melanoma
M14 melanoma = tested on: M14 melanoma

Question: With `COc1ccc(Nc2nn3c(SCC(=O)c4ccc(C)cc4)nnc3s2)cc1` as the molecule, how does the growth (NCI-H23 lung) read?
Answer: Its growth is 91.1%.

Question: What about the growth (NCI-H226 lung) of the same molecule?
Answer: The growth was 84.8%.

Question: And the growth (NCI-H322M lung)?
Answer: Its growth is 86.2%.

Question: What about the growth (HOP-62 NSCLC) of the same molecule?
Answer: The growth was 90.8%.

Question: And the growth (NCI-H460 lung)?
Answer: The growth was 97.9%.

Question: What about the growth (HOP-92 NSCLC) of the same molecule?
Answer: Its growth is 83.4%.

Question: What about the growth (NCI-H522 lung) of the same molecule?
Answer: Its growth is 80.6%.

Question: What about the growth (A549/ATCC NSCLC) of the same molecule?
Answer: The growth was 96.6%.

Question: And the growth (786-0 renal)?
Answer: Its growth is 93.5%.

Question: And the growth (COLO 205 colon)?
Answer: Its growth is 91.8%.

Question: What about the growth (DU-145 prostate) of the same molecule?
Answer: Its growth is 101%.

Question: And the growth (K-562 leukemia)?
Answer: Its growth is 83.5%.

Question: And the growth (MALME-3M melanoma)?
Answer: Its growth is 98.7%.

Question: And the growth (MDA-MB-231 breast)?
Answer: The growth was 91.7%.

Question: What about the growth (RXF 393 renal) of the same molecule?
Answer: Its growth is 97.1%.

Question: What about the growth (SF-268 CNS) of the same molecule?
Answer: The growth was 100%.

Question: And the growth (SF-295 CNS)?
Answer: Its growth is 100%.

Question: And the growth (SF-539 CNS)?
Answer: The growth was 107%.

Question: What about the growth (UACC-257 melanoma) of the same molecule?
Answer: Its growth is 108%.

Question: And the growth (M14 melanoma)?
Answer: The growth was 99.2%.

Question: `Cc1cccc(Cc2cnc(NC(=O)CCCOc3ccc(Cl)cc3)s2)c1` was tested. Which growth (NCI-H23 lung) did it give?
Answer: The growth was 54%.

Question: What about the growth (NCI-H226 lung) of the same molecule?
Answer: Its growth is 53.8%.

Question: And the growth (NCI-H322M lung)?
Answer: Its growth is 44.7%.

Question: What about the growth (HOP-62 NSCLC) of the same molecule?
Answer: Its growth is 28.7%.

Question: What about the growth (NCI-H460 lung) of the same molecule?
Answer: Its growth is 9.65% (active).

Question: And the growth (HOP-92 NSCLC)?
Answer: The growth was 52.2%.

Question: And the growth (NCI-H522 lung)?
Answer: The growth was 42.5%.

Question: And the growth (A549/ATCC NSCLC)?
Answer: Its growth is 10.7%.

Question: And the growth (786-0 renal)?
Answer: Its growth is 11%.

Question: What about the growth (COLO 205 colon) of the same molecule?
Answer: The growth was 15.2%.

Question: What about the growth (DU-145 prostate) of the same molecule?
Answer: The growth was 24.2%.

Question: What about the growth (K-562 leukemia) of the same molecule?
Answer: The growth was 25.8%.

Question: And the growth (MALME-3M melanoma)?
Answer: The growth was 32.5%.

Question: And the growth (MDA-MB-231 breast)?
Answer: Its growth is 42.4%.

Question: What about the growth (RXF 393 renal) of the same molecule?
Answer: Its growth is 4.99% (active).

Question: And the growth (SF-268 CNS)?
Answer: The growth was 50.2%.

Question: What about the growth (SF-295 CNS) of the same molecule?
Answer: Its growth is 12.6%.

Question: And the growth (SF-539 CNS)?
Answer: Its growth is 8.78% (active).

Question: What about the growth (UACC-257 melanoma) of the same molecule?
Answer: Its growth is 23%.

Question: And the growth (M14 melanoma)?
Answer: The growth was -1.79% (active).

Question: What does the source list for `COc1cc(OC)cc(-c2ccc(-c3ccc(C(=N)N)cn3)s2)c1`?
Answer: growth (NCI-H23 lung): 94.6%; growth (NCI-H226 lung): 70%; growth (NCI-H322M lung): 89.2%; growth (HOP-62 NSCLC): 86%; growth (NCI-H460 lung): 4.75% (active); growth (HOP-92 NSCLC): 86.6%; growth (NCI-H522 lung): 78.7%; growth (A549/ATCC NSCLC): 63.2%; growth (786-0 renal): 74.3%; growth (COLO 205 colon): 49.4%; growth (DU-145 prostate): 66.3%; growth (K-562 leukemia): 0.742% (active); growth (MALME-3M melanoma): 99.5%; growth (MDA-MB-231 breast): 81.1%; growth (RXF 393 renal): 98.6%; growth (SF-268 CNS): 93.9%; growth (SF-295 CNS): 88.7%; growth (SF-539 CNS): 83.3%; growth (UACC-257 melanoma): 97.8%; growth (M14 melanoma): 95.7%

Question: For `C#CCn1cnc2cnc(Nc3cccc(NC(=O)CCl)c3)nc21`, which growth (NCI-H23 lung) is on record?
Answer: The growth was -8.25% [6.25 µM] (active).

Question: What about the growth (NCI-H226 lung) of the same molecule?
Answer: The growth was -26% [6.25 µM] (active).

Question: What about the growth (NCI-H322M lung) of the same molecule?
Answer: Its growth is 10.4% [6.25 µM].

Question: And the growth (HOP-62 NSCLC)?
Answer: Its growth is 4.26% [6.25 µM] (active).

Question: And the growth (NCI-H460 lung)?
Answer: The growth was -13.4% [6.25 µM] (active).

Question: What about the growth (HOP-92 NSCLC) of the same molecule?
Answer: Its growth is 12.6% [6.25 µM].

Question: What about the growth (NCI-H522 lung) of the same molecule?
Answer: Its growth is -57.1% [6.25 µM] (active).

Question: And the growth (A549/ATCC NSCLC)?
Answer: Its growth is -51.3% [6.25 µM] (active).

Question: And the growth (786-0 renal)?
Answer: The growth was 2.39% [6.25 µM] (active).

Question: What about the growth (COLO 205 colon) of the same molecule?
Answer: The growth was -57.3% [6.25 µM] (active).

Question: What about the growth (DU-145 prostate) of the same molecule?
Answer: The growth was 17.1% [6.25 µM].

Question: What about the growth (K-562 leukemia) of the same molecule?
Answer: The growth was 4.47% [6.25 µM] (active).

Question: And the growth (MALME-3M melanoma)?
Answer: Its growth is 28.1% [6.25 µM].

Question: And the growth (MDA-MB-231 breast)?
Answer: The growth was 14.6% [6.25 µM].

Question: And the growth (RXF 393 renal)?
Answer: The growth was -27.5% [6.25 µM] (active).

Question: And the growth (SF-268 CNS)?
Answer: Its growth is 6.9% [6.25 µM] (active).

Question: What about the growth (SF-295 CNS) of the same molecule?
Answer: The growth was 16.1% [6.25 µM].

Question: And the growth (SF-539 CNS)?
Answer: The growth was -0.618% [6.25 µM] (active).

Question: What about the growth (UACC-257 melanoma) of the same molecule?
Answer: Its growth is 1.35% [6.25 µM] (active).

Question: What about the growth (M14 melanoma) of the same molecule?
Answer: Its growth is -49.1% [6.25 µM] (active).

Question: `Cc1nc2sc(C(=O)Nc3cccc4ccccc34)c(N)c2cc1C(=O)/C=C/c1ccccc1` was tested. Which growth (NCI-H23 lung) did it give?
Answer: The growth was 9.08% (active).

Question: What about the growth (NCI-H226 lung) of the same molecule?
Answer: The growth was -59.4% (active).

Question: What about the growth (NCI-H322M lung) of the same molecule?
Answer: The growth was 24%.

Question: What about the growth (HOP-62 NSCLC) of the same molecule?
Answer: Its growth is -21.1% (active).

Question: And the growth (NCI-H460 lung)?
Answer: Its growth is -34.2% (active).

Question: And the growth (HOP-92 NSCLC)?
Answer: The growth was 28.3%.

Question: And the growth (NCI-H522 lung)?
Answer: Its growth is -33.4% (active).

Question: And the growth (A549/ATCC NSCLC)?
Answer: The growth was 12.9%.

Question: What about the growth (786-0 renal) of the same molecule?
Answer: The growth was -55.5% (active).

Question: And the growth (COLO 205 colon)?
Answer: The growth was -15% (active).

Question: What about the growth (DU-145 prostate) of the same molecule?
Answer: Its growth is -3.16% (active).

Question: What about the growth (K-562 leukemia) of the same molecule?
Answer: Its growth is 12%.

Question: What about the growth (MALME-3M melanoma) of the same molecule?
Answer: Its growth is 34%.

Question: And the growth (MDA-MB-231 breast)?
Answer: Its growth is -16.2% (active).

Question: And the growth (RXF 393 renal)?
Answer: Its growth is -87.2% (active).

Question: What about the growth (SF-268 CNS) of the same molecule?
Answer: The growth was 9.83% (active).

Question: And the growth (SF-295 CNS)?
Answer: Its growth is -30.7% (active).

Question: And the growth (SF-539 CNS)?
Answer: The growth was -20.1% (active).

Question: And the growth (UACC-257 melanoma)?
Answer: The growth was 68.9%.

Question: And the growth (M14 melanoma)?
Answer: The growth was -15.3% (active).

Question: For `CCCN1C(=O)/C(=c2\sc3n(c2=O)NC2C(N=3)N(CC)C(=O)N2CC)c2ccccc21` (stereo not given), which growth (NCI-H23 lung) is on record?
Answer: The growth was 38.8%.

Question: And the growth (NCI-H226 lung)?
Answer: Its growth is 69.3%.

Question: What about the growth (NCI-H322M lung) of the same molecule?
Answer: The growth was 55%.

Question: And the growth (HOP-62 NSCLC)?
Answer: Its growth is 50.8%.

Question: And the growth (NCI-H460 lung)?
Answer: Its growth is 18.5%.

Question: And the growth (HOP-92 NSCLC)?
Answer: The growth was 86.2%.

Question: And the growth (NCI-H522 lung)?
Answer: The growth was 11.9%.

Question: And the growth (A549/ATCC NSCLC)?
Answer: Its growth is 42%.

Question: What about the growth (786-0 renal) of the same molecule?
Answer: The growth was 53.3%.

Question: And the growth (COLO 205 colon)?
Answer: Its growth is 23%.

Question: And the growth (DU-145 prostate)?
Answer: Its growth is 33.5%.

Question: And the growth (K-562 leukemia)?
Answer: The growth was 13.7%.

Question: What about the growth (MALME-3M melanoma) of the same molecule?
Answer: The growth was 61.8%.

Question: And the growth (MDA-MB-231 breast)?
Answer: The growth was 24.4%.

Question: And the growth (RXF 393 renal)?
Answer: The growth was -3.07% (active).

Question: What about the growth (SF-268 CNS) of the same molecule?
Answer: The growth was 70%.

Question: And the growth (SF-295 CNS)?
Answer: The growth was 39.6%.

Question: And the growth (SF-539 CNS)?
Answer: Its growth is 1.12% (active).

Question: And the growth (UACC-257 melanoma)?
Answer: Its growth is 47.5%.

Question: What about the growth (M14 melanoma) of the same molecule?
Answer: The growth was 23.3%.

Question: Which results are given for `CC/C(=C(/c1ccc(O)cc1)c1ccc(OCCN2CCCCCC2)cc1)c1ccc(Cl)cc1`?
Answer: growth (NCI-H23 lung): 80.4%; growth (NCI-H226 lung): 89.2%; growth (NCI-H322M lung): 84.1%; growth (HOP-62 NSCLC): 98.8%; growth (NCI-H460 lung): 46%; growth (HOP-92 NSCLC): 69.5%; growth (NCI-H522 lung): 90.2%; growth (A549/ATCC NSCLC): 70.6%; growth (786-0 renal): 18.4%; growth (COLO 205 colon): 4.48% (active); growth (DU-145 prostate): 82.9%; growth (K-562 leukemia): -21.5% (active); growth (MALME-3M melanoma): 47.5%; growth (MDA-MB-231 breast): 88.4%; growth (RXF 393 renal): 63.7%; growth (SF-268 CNS): 63.4%; growth (SF-295 CNS): 87.8%; growth (SF-539 CNS): 78.2%; growth (UACC-257 melanoma): 87.3%; growth (M14 melanoma): 17%
